The supplement of paper PMC9694430

Key:
Test in all cases: thermal shift delta Tm vs DMSO control; higher = stronger stabilization (binding)
Conditions in all cases: 12.5 µM; protein concentration 2 µM
LOC_OS02G45750-cb003 = tested on: LOC_OS02G45750-cb003
Procedure, shortened: (§1)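 Rice kinase domain constructs, made in E. coli and purified, were placed in 96-well plates at 2 μM in 19.5 μl of 100 mM potassium phosphate pH 7.5, 150 mM NaCl, 10% glycerol and 5 × SYPRO Orange, with compound in DMSO. A temperature ramp from 25°C to 95°C at 0.05°C/s was used for differential scanning fluorimetry. The melting temperature shift is a triplicate mean compared with DMSO-only protein, derived from Boltzmann fits.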

LOC_OS02G54510-cb004 = tested on: LOC_OS02G54510-cb004
Procedure, shortened: as §1

LOC_OS03G04050-cb001 = tested on: LOC_OS03G04050-cb001
Procedure, shortened: as §1

LOC_OS03G12390-cb001 = tested on: LOC_OS03G12390-cb001
Procedure, shortened: as §1

LOC_OS03G27990-cb004 = tested on: LOC_OS03G27990-cb004
Procedure, shortened: as §1

LOC_OS03G50450-cb001 = tested on: LOC_OS03G50450-cb001
Procedure, shortened: as §1

LOC_OS03G50810-cb003 = tested on: LOC_OS03G50810-cb003
Procedure, shortened: as §1

LOC_OS04G35114-cb001 = tested on: LOC_OS04G35114-cb001
Procedure, shortened: as §1

LOC_OS04G38480-cb003 = tested on: T1, LOC_OS04G38480-cb003
T1 sequence (whole entry): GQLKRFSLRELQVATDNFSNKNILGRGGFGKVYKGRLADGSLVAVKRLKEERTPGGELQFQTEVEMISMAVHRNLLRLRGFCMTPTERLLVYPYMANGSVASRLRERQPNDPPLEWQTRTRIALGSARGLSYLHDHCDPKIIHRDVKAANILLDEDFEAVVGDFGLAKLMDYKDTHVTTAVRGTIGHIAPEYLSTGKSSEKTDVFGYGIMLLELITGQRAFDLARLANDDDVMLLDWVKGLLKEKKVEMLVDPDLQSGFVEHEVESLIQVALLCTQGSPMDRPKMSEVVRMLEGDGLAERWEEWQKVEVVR
Procedure, shortened: as §1

LOC_OS04G41100-cb001 = tested on: T2, LOC_OS04G41100-cb001
T2 sequence (whole entry): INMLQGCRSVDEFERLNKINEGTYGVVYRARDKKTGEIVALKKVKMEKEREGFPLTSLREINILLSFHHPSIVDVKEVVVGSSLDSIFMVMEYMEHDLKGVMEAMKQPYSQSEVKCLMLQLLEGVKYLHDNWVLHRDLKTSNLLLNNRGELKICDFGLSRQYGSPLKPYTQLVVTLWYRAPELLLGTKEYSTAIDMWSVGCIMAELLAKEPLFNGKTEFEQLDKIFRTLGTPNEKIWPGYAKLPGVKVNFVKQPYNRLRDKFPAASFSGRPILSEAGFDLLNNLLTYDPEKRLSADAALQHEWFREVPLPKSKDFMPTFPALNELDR
Procedure, shortened: as §1
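Also: purified Escherichia coli-expressed rice kinase domain construct.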

SMILES | thermal shift delta Tm (LOC_OS02G45750-cb003) | thermal shift delta Tm (LOC_OS02G54510-cb004) | thermal shift delta Tm (LOC_OS03G04050-cb001) | thermal shift delta Tm (LOC_OS03G12390-cb001) | thermal shift delta Tm (LOC_OS03G27990-cb004) | thermal shift delta Tm (LOC_OS03G50450-cb001) | thermal shift delta Tm (LOC_OS03G50810-cb003) | thermal shift delta Tm (LOC_OS04G35114-cb001) | thermal shift delta Tm (LOC_OS04G38480-cb003) | thermal shift delta Tm (LOC_OS04G41100-cb001)
N#CC(=C(/N)Sc1ccccc1N)/C(C#N)=C(\N)Sc1ccccc1N | 0.68 °C | -0.59 °C | 0.78 °C | 1.33 °C | 0.63 °C | 0.62 °C | 0.78 °C | -0.47 °C | -1.15 °C | 0.28 °C
COc1ccc(C(=O)Nc2sc3c(c2C(N)=O)CCCC3)cc1OC | 3.21 °C | 0.13 °C | 0.38 °C | 0.22 °C | 0.12 °C | 0.38 °C | 1.2 °C | 3.8 °C | 3.31 °C | 0.28 °C
Cc1c(CN2CCN(C(=O)[C@H](C)O)CC2)sc2c(N3CCOCC3)nc(-c3cnc(N)nc3)nc12 [Apitolisib (GDC-0980, RG7422)] | 0.62 °C | 0.4 °C | 0.32 °C | 0.75 °C | 0.18 °C | 1.38 °C | 0.78 °C | 0.55 °C | 1.12 °C | 0.47 °C
CO[C@H]1C[C@@H]2CC[C@@H](C)[C@@](O)(O2)C(=O)C(=O)N2CCCC[C@H]2C(=O)O[C@H]([C@H](C)C[C@@H]2CC[C@@H](OC(=O)C(C)(CO)CO)[C@H](OC)C2)CC(=O)[C@H](C)/C=C(\C)[C@@H](O)[C@@H](OC)C(=O)[C@H](C)C[C@H](C)/C=C/C=C/C=C/1C | 0.69 °C | -0.04 °C | 0.5 °C | -0.26 °C | 0.07 °C | 0.44 °C | -0.05 °C | -0.13 °C | 1.42 °C | 0.7 °C
COc1cc2ncnc(Nc3ccc(Cl)cc3F)c2cc1OC | 2.84 °C | 0.95 °C | 0.25 °C | 2.87 °C | 0.55 °C | 0.36 °C | 1.2 °C | 7.37 °C | 1.81 °C | 0.5 °C
O=C(Nc1cccc(C(F)(F)F)c1)c1cccc2cc(Oc3cc(CO)ncn3)ccc12 | 0.82 °C | 0.52 °C | 0.59 °C | -0.09 °C | 0.52 °C | 0.11 °C | 0.03 °C | 0.55 °C | 1.4 °C | 0.37 °C
COc1cc2ncnc(Sc3nnc(C)s3)c2cc1OC | 2.63 °C | 0.34 °C | 0.71 °C | -0.23 °C | 0.56 °C | 0.5 °C | 0.54 °C | 2.86 °C | 0.54 °C | 0.9 °C
Cn1cc(-c2ccc(F)c(C(F)(F)F)c2)nc1C1CCN(c2ncnc3[nH]ncc23)CC1 | 0.33 °C | 0.45 °C | 0.47 °C | -0.18 °C | 0.44 °C | 0.81 °C | 0.37 °C | 0.97 °C | 0.91 °C | 0.15 °C
CO[C@@H](C(=O)N1Cc2[nH]nc(NC(=O)c3ccc(N4CCN(C)CC4)cc3)c2C1)c1ccccc1 | 6.97 °C | 0.95 °C | 0.25 °C | 4.21 °C | 0.41 °C | -0.04 °C | 3.61 °C | 4.16 °C | 2.5 °C | 1.51 °C
N#Cc1ccc2[nH]c(O)c(-c3ccc(CN4CCOCC4)cn3)c2c1 | 1.77 °C | -0.01 °C | 0.4 °C | 2.43 °C | 0.48 °C | 0.53 °C | 1.1 °C | 1.83 °C | -0.4 °C | 2.66 °C
Cn1sc(=O)n(Cc2ccccc2)c1=O | -1.04 °C | -2 °C | -0.78 °C | -3.39 °C | -9.72 °C | -0.11 °C | -3.78 °C | 0.63 °C | 1.35 °C | 0.43 °C
CN1C(=O)[C@@H](NC(=O)c2n[nH]c(Cc3ccccc3)n2)COc2ccccc21 | 0.85 °C | -0.02 °C | 0.45 °C | 0.81 °C | 0.38 °C | 0.66 °C | 0.57 °C | -0.51 °C | 2 °C | 0.34 °C
CS(=O)(=O)N1CCc2c(-c3cnc(N)nc3)nc(N3CCOCC3)nc21 | 1.16 °C | 0.52 °C | 0.13 °C | 0.72 °C | 0.23 °C | 0.77 °C | 0.53 °C | 0.89 °C | 1.31 °C | 0.14 °C
Cc1ccc(S(=O)(=O)/C=C/C#N)cc1 | -0.28 °C | 1.4 °C | 0.67 °C | -0.03 °C | -0.15 °C | 0.08 °C | -1.25 °C | 0.08 °C | 0.47 °C | -0.67 °C
N#Cc1c(Oc2ccc(F)c(NC(=O)Cc3cccc(C(F)(F)F)c3)c2)ccc2nc(NC(=O)C3CC3)sc12 | 1.08 °C | 0.54 °C | 0.5 °C | 0.15 °C | 0.31 °C | 0.4 °C | 0.5 °C | 0.45 °C | 1.92 °C | 0.42 °C
O=C(NCCCNc1nc(Nc2cccc(NC(=O)N3CCCC3)c2)ncc1I)c1cccs1 | 14.3 °C | 1.24 °C | 0.97 °C | 7.32 °C | 0.57 °C | 6.67 °C | 6.52 °C | 7.01 °C | 3.4 °C | 2.91 °C
CCc1cccc(CC)c1NC(=O)N1Cc2[nH]nc(NC(=O)c3ccc(N4CCN(C)CC4)cc3)c2C1 | 2.47 °C | 0.46 °C | 0.29 °C | 4.75 °C | 0.09 °C | 0.27 °C | 2.53 °C | 4.67 °C | 0.61 °C | 0.62 °C
Cn1c(=O)c(F)c(Nc2ccc(I)cc2F)c2c(=O)n(C[C@@H](O)CO)cnc21 | 1.03 °C | 0.28 °C | 0.51 °C | 0.07 °C | 0.21 °C | 0.15 °C | 0.78 °C | 0.35 °C | 0.83 °C | 0.43 °C
Cn1c2ccccc2c2c3c(c4c5ccccc5n(CCC#N)c4c21)CNC3=O | 5.83 °C | 0.92 °C | 0.61 °C | 2.98 °C | 1.85 °C | 1.84 °C | 6.02 °C | 11.6 °C | 2.74 °C | 0.46 °C
COc1cc2ncnc(Nc3cccc(Cl)c3F)c2cc1OC(=O)N1CCN(C)C[C@H]1C | 1.31 °C | 0.53 °C | 0.43 °C | 0.01 °C | 0.33 °C | 0.9 °C | 0.48 °C | 3.07 °C | 1.2 °C | 0.24 °C
